Data: PubChem BioAssay
Active and inactive are the calls of the source. Unless noted, no rule for the calls is given here.

Experiments:
[1] = system: Wnt5a (protein binding on small-molecule microarray); experiment: Wnt5a binders on small-molecule microarray, primary screen, biophysical, 635/667 nm fluorescence (AID 1142); conditions: 635 nm fluorescence, higher = more signal;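 also: fluorescence read at 667 nm with signal to noise per printed feature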
[2] = cell viability in Huh7 cells, primary screen, cytotoxicity control for HCV replication inhibitor project, CellTiter-Glo luminescence, basal, 48 h (AID 1143); conditions: Huh7 HCV replicon, higher = more signal, called active from +8 up or from −8 down;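 also: Huh7 hepatoma cells carrying a hepatitis C replication reporter with no stimulus; test concentration not given here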
[3] = P. aeruginosa biofilm formation inhibitors, primary screen, PAO1 strain, BacTiter-Glo luminescence, LB-PBS (AID 1144); conditions: 12 h, higher = more signal
[4] = CREB reporter modulators without forskolin, primary screen, cell-based, PC12, CRE-LacZ reporter, unstimulated (AID 1145); conditions: no forskolin, luminescence, 4.5 h, higher = more signal, called active from +8 up or from −8 down
[5] = CREB reporter modulators under forskolin, primary screen, cell-based, PC12, CRE-LacZ reporter, forskolin-stimulated (AID 1146); conditions: luminescence, 4.5 h, higher = more signal, called active from +8 up or from −8 down;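 also: PC12 cells with 6xCRE LacZ reporter stimulated by forskolin 10 µM; beta-galactosidase reporter signal reflecting CREB driven transcription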
[6] = target: Streptavidin (Streptomyces avidinii) (UniProt P22629); experiment: streptavidin binders on small-molecule microarray, primary screen, artefact control for SMM compound annotation, biophysical, 635/667 nm fluorescence (AID 1147); conditions: streptavidin binding, higher = more signal;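 also: signal reflects streptavidin binding to arrayed compounds as a control protein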
[7] = small-molecule binders of probe aInhba, primary screen, biochemical, small-molecule microarray, 635/667 nm fluorescence (AID 1148); conditions: higher = more signal;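 also: score merges 667nm spot fluorescence with signal-to-noise for antibody binding to printed compounds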
Torsin-1A (Homo sapiens) [8] = target: Torsin-1A (Homo sapiens) (UniProt O14656); experiment: torsin A binders from cell lysate, primary screen, small-molecule microarray, wild-type, 635/667 nm (AID 1149); conditions: COS7 hTOR1A-WT lysate, 635 nm fluorescence, higher = more signal
Torsin-1A (Homo sapiens) [9] = target: Torsin-1A (Homo sapiens) (UniProt O14656); experiment: small-molecule binders of mutant TOR1A in lysate, primary screen, cell lysate, small-molecule microarray, COS7 lysate, 635/667 nm fluorescence (AID 1150); conditions: COS7 hTOR1A mutant lysate, 635 nm fluorescence, higher = more signal;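 also: score pools 667 nm emission and signal to noise measuring lysate protein binding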
[10] = system: Sonic hedgehog protein (Shh); experiment: small-molecule binders of Shh protein, primary screen, biochemical, small-molecule microarray, 635/667 nm fluorescence (AID 1151); conditions: small-molecule microarray binding, 635 nm fluorescence; higher = more signal;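 also: Shh protein binding to compounds spotted on small-molecule microarray slides; score combines spot fluorescence intensity with signal-to-noise across triplicate slides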

Streptavidin (Streptomyces avidinii), sequence (P22629 whole entry, looked up): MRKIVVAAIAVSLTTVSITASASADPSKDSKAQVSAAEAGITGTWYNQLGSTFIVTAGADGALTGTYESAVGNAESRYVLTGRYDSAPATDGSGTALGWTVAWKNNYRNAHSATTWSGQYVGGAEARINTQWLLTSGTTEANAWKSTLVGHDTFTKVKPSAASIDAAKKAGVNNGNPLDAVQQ
Torsin-1A (Homo sapiens), sequence (O14656 whole entry, looked up): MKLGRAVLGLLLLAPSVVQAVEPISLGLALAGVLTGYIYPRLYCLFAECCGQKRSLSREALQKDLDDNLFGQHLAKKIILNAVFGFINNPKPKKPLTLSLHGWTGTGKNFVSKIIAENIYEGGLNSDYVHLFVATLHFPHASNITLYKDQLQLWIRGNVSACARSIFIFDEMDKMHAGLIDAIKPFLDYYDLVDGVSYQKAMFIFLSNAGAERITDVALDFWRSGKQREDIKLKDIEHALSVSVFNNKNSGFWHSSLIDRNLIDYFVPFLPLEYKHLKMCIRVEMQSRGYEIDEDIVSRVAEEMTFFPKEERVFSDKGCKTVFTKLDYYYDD

Row | Structure (SMILES) | composite z-score [1] | z-score [2] | z-score [3] | z-score [4] | z-score [5] | composite z-score [6] | composite z-score [7] | composite z-score (Torsin-1A (Homo sapiens) [8]) | composite z-score (Torsin-1A (Homo sapiens) [9]) | composite z-score [10]
1 | C=CC[C@]1(C(=O)NCc2ccccc2)N=C(c2ccc(OCCCO)cc2)O[C@H]1c1ccccc1 | -0.2 | -4.19 (inactive) | -0.71 (inactive) | 0.848 (inactive) | 1.34 (inactive) | -0.134 | -0.003 | 1.04 | 1.39 | -0.872
2 | CCN1C(=O)[C@H]2[C@H]3[C@H](O)[C@H](O)CC(=NOCc4ccccc4)[C@@H]3CC[C@H]2C1=O | -0.0713 | -0.672 (inactive) | 0.855 (inactive) | 1.42 (inactive) | 0.479 (inactive) | -0.0346 | -0.0575 | 0.962 | 0.236 | 0.531
3 | CCCC[C@@H]1C[C@H]1[C@@H](NS(=O)(=O)c1cccc2cccnc12)c1ccc(-c2ccccc2)cc1 | -0.0366 | -0.325 (inactive) | -1.02 (inactive) | 0.204 (inactive) | 1.62 (inactive) | 0.731 | 0.134 | -0.199 | -0.199 | -1.66
4 | C[C@@H]1C=CCC(=O)OC[C@H](C)C(=O)OC[C@H]2O[C@H]1C=C[C@H]2O | 0.263 | 0.196 (inactive) | -0.0585 (inactive) | -0.2 (inactive) | 0.165 (inactive) | -0.392 | -0.105 | -0.0292 | 0.188 | 1.09
5 | CCOC(=O)NN=C1C[C@@H](O)[C@@H](O)[C@@H]2[C@@H]3C(=O)N(C(C)(C)C)C(=O)[C@@H]3CC[C@@H]12 | -0.263 | 0.312 (inactive) | 0.125 (inactive) | -0.0246 (inactive) | 0.244 (inactive) | -0.784 | -0.0849 | 0.527 | 0.541 | -0.36
6 | CC(C)CON=C1C[C@@H](O)[C@@H](O)[C@@H]2[C@@H]3C(=O)N(C[C@@H]4CCCO4)C(=O)[C@@H]3CC[C@H]12 | -0.0313 | -1.36 (inactive) | 1.34 (inactive) | -1.02 (inactive) | -0.296 (inactive) | -0.23 | -0.128 | 0.0672 | 1.49 | 0.819
7 | COc1ccc(O[C@H]2C=C[C@@H](c3ccccc3)O[C@@H]2COC(=O)CCC(C)=NOC(C)CN2CCCCc3nc(C)c(C)cc32)cc1 (stereo not given in full) | -0.133 | -0.622 (inactive) | -0.28 (inactive) | -0.817 (inactive) | 0.287 (inactive) | 0.095 | -0.0719 | -0.406 | -0.489 | -0.0679
8 | C[C@@H]1CC[C@H]2C(=O)O[C@H](COc3ccc(C(C)(C)C)cc3)CN2[C@H]1c1ccc(Br)cc1 | -0.131 | -0.443 (inactive) | -0.301 (inactive) | 0.262 (inactive) | 0.203 (inactive) | 0.102 | -0.17 | -0.175 | -0.142 | 0.348
9 | C=C(COC)/C(=C/C[C@H](OC(=O)c1ccncc1)c1ccc(CO)o1)c1cc(C(=O)OC)ccc1OC | 0.868 | -0.0528 (inactive) | -1.27 (inactive) | 0.0422 (inactive) | 0.877 (inactive) | -0.24 | -0.003 | 0.787 | 0.366 | 1.62
10 | O=C1[C@H]2[C@H]3[C@H](O)[C@H](O)CC(=NO[C@@H]4O[C@H](CO)[C@@H](O)[C@H](O)[C@H]4O)[C@H]3CC[C@H]2C(=O)N1Cc1ccccc1 | 0.927 | -0.871 (inactive) | 0.641 (inactive) | -0.474 (inactive) | -0.0615 (inactive) | 0.001 | -0.0736 | 0.717 | 0.0309 | 0.439
11 | COc1ccc(CCNC(=O)[C@@H]2c3ccccc3C(=O)N(c3ccc(C)cn3)[C@H]2c2ccc(CO)cc2)cc1 | -0.657 | 0.569 (inactive) | -0.456 (inactive) | 0.648 (inactive) | 0.459 (inactive) | -0.776 | -0.253 | -2.23 | -1.76 | -0.497
12 | CCCC[C@H]1OB(O)C[C@H]2C1=C(C)C[C@H]1C(=O)N(C)C(=O)[C@H]12 | 0.224 | 0.0813 (inactive) | -0.0729 (inactive) | -0.237 (inactive) | 1.23 (inactive) | -0.174 | -0.0221 | 0.697 | -0.102 | 0.948
13 | C#CCCCON=C1C[C@@H](O)[C@@H](O)[C@@H]2[C@@H]3C(=O)N(c4cccc(Oc5ccccc5)c4)C(=O)[C@@H]3CC[C@@H]12 | 0.0741 | 0.317 (inactive) | 0.000705 (inactive) | 2.16 (inactive) | 0.427 (inactive) | 0.766 | -0.128 | -0.0313 | 0.112 | 0.277
14 | CO[C@H]1COC(=O)[C@@H]2CCCN2C(=O)[C@@H](C)COC(=O)CC=C[C@@H]1C | 0.055 | 0.321 (inactive) | -0.556 (inactive) | -0.892 (inactive) | -0.0307 (inactive) | 0.457 | -0.0136 | 1.24 | 0.219 | 2.14
15 | CCN1C(=O)[C@H]2[C@H]3[C@H](O)[C@H](O)CC(=NOC(C)CN4CCCCc5nc(C)c(C)cc54)[C@@H]3CC[C@H]2C1=O (stereo not given in full) | 0.185 | 0.06 (inactive) | 1.07 (inactive) | 0.778 (inactive) | 0.618 (inactive) | -0.0098 | -0.024 | 0.763 | 0.769 | 0.809
16 | CC(CCN1CCCCc2nc(C)c(C)cc21)=NOC(C)CN1CCCc2nc(C)c(C)cc21 (stereo not given) | 0.871 | -0.191 (inactive) | -0.812 (inactive) | -0.24 (inactive) | 0.0936 (inactive) | 1.42 | 0.637 | 1.19 | 0.863 | 1.73
17 | CC(=O)OC[C@H]1O[C@H](C#CCCCc2ccccc2)C=C[C@@H]1OC(C)=O | 0.18 | -2.33 (inactive) | 0.952 (inactive) | 0.106 (inactive) | 1.28 (inactive) | -0.111 | 0.322 | -0.0078 | 0.0804 | 1.19
18 | CC(CCN1CCc2nc(-c3ccccc3)c(-c3ccccc3)cc2C1)=NOC(C)CN1CCCCc2nc(C)c(C)cc21 (stereo not given) | 0.0802 | 0.168 (inactive) | -0.075 (inactive) | -0.147 (inactive) | 0.0715 (inactive) | 0.393 | -0.0195 | 0.319 | 0.278 | 0.569
19 | CO[C@@H]1COC(=O)CC=C[C@@H](C)[C@@H]2C=C[C@@H](O)[C@@H](COC(=O)CC=C[C@H]1C)O2 | -0.141 | -0.972 (inactive) | -0.492 (inactive) | 0.343 (inactive) | 0.427 (inactive) | -0.0469 | -0.21 | 0.666 | 0.244 | 2.18
20 | COC(=O)CC=C[C@@H](C)[C@@H](C=NO[C@@H](C)c1cc(-c2c(C)cc(C)cc2C)no1)OC | -0.828 | -2.12 (inactive) | -0.726 (inactive) | 2.71 (inactive) | -0.254 (inactive) | -0.432 | -0.249 | -2.2 | -2.18 | -1.46
21 | CO[C@H]1COC(=O)[C@H](C)NC(=O)[C@@H](C)COC(=O)CC=C[C@@H]1C | -0.185 | -0.068 (inactive) | -0.865 (inactive) | 0.341 (inactive) | -0.178 (inactive) | -0.356 | -0.016 | 1.24 | 0.296 | 1.47
22 | C=CCOC(=O)[C@H]1[C@@H]2C(=O)O[C@@H](c3ccccc3)[C@@H](c3ccccc3)N2[C@@H](c2ccc(OCCOC(=O)[C@H]3C[C@H]4C(=O)N5CCC[C@H]5C(=O)N4[C@H]3c3cccc(OCCO)c3)cc2)[C@]12C(=O)Nc1ccc(I)cc12 | 1.83 | 0.156 (inactive) | -0.315 (inactive) | -0.134 (inactive) | 0.437 (inactive) | 2.76 | 1.17 | 1.95 | 2.23 | 2.08
23 | COc1ccc(O[C@@H]2[C@H](O)CO[C@H]2C=CC#Cc2ccccc2)cc1 | -0.02 | 0.163 (inactive) | 0.995 (inactive) | 0.201 (inactive) | 0.415 (inactive) | -0.31 | -0.0762 | 0.23 | 0.286 | 0.332
24 | C=CCC(OC(C)=O)[C@@H]1[C@@H](N(Cc2cc3ccccc3o2)C(=O)Cc2ccc(F)cc2)c2cc(OCCCO)ccc2N1C(=O)Cc1ccc(OC)cc1 (stereo not given in full) | -0.368 | -0.276 (inactive) | 0.00133 (inactive) | 1.27 (inactive) | 0.515 (inactive) | 0.0444 | -0.045 | -0.499 | -0.522 | 0.603
25 | COc1ccc(O[C@H]2C=C[C@@H](c3ccccc3)O[C@@H]2COC(=O)CCC(C)=NO[C@H](C)c2cn([C@@H]3COC[C@H]3O)nn2)cc1 | 0.276 | -3.36 (inactive) | -1.39 (inactive) | 5.66 (inactive) | 0.867 (inactive) | 2.18 | -0.103 | 0.249 | 0.419 | 0.754
26 | CCCC=C(CCC)[C@@H](NC(=O)c1ccc(-c2ccccc2)cc1)c1ccc(C(=O)OC)cc1 | -0.0745 | -0.116 (inactive) | 0.29 (inactive) | 0.576 (inactive) | 0.381 (inactive) | 1.09 | 0.0872 | -0.162 | 0.0735 | -0.809
27 | CC1CC/C=C\[C@H]2OC34C=CCN(C(C)C)C(=O)[C@H]3N(CCCO)C(=O)[C@@H]4C2C(=O)O1 (stereo not given in full) | -0.439 | -1.03 (inactive) | 1.15 (inactive) | 0.601 (inactive) | 0.371 (inactive) | -1.47 | 0.095 | 1.72 | -1.29 | 0.533
28 | CC(CCN1CCCCc2nc(C)c(C)cc21)=NOC(C)CN1CCCCc2nc(C)c(C)cc21 (stereo not given) | 0.183 | -2.16 (inactive) | 0.483 (inactive) | 0.187 (inactive) | 0.907 (inactive) | 1.1 | 0.0528 | 2.88 | 2.32 | 1.69
29 | CC(C)NC(=O)[C@@]1(c2ccc([N+](=O)[O-])cc2)CC(=O)N(CC23CC4CC(CC(C4)C2)C3)[C@@H]1c1ccc(CO)cc1I | 0.492 | -5.69 (inactive) | 0.017 (inactive) | 0.531 (inactive) | 0.0456 (inactive) | 0.131 | 0.0435 | 0.484 | 0.369 | 0.746
30 | C=CCNC(=O)[C@H]1[C@@H]2C(=O)O[C@@H](c3ccccc3)[C@@H](c3ccccc3)N2[C@@H](c2ccc(O)cc2)[C@]12C(=O)N(C(=O)OCCOC)c1ccc(C#CC3=CCCCC3)cc12 | 0.411 | -3.95 (inactive) | 0.101 (inactive) | -0.878 (inactive) | -0.633 (inactive) | 0.841 | 0.935 | 0.757 | 1.14 | 1.45
